# Screening data: PubChem, National Center for Advancing Translational Sciences (NCATS)
# Rows were chosen to be rich in hits. Some 3.7% of all compounds tested hit in one or more screens of this group.
# TbPYK inhibitor – inhibitors of Trypanosoma brucei pyruvate kinase; TbPYK enzyme, Kinase-Glo Plus ATP luminescence, 45 min; Potency, µM (series often up to 76.8 µM), hits mostly inhibitors; 410,000 compounds, 0.12% hits; note: nearly all actives have a fitted effect of over 50% in size
#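 Activity of T. brucei pyruvate kinase was followed by Kinase-Glo Plus luminescence after the enzyme reacted 45 min at room temperature with 130 uM ADP (final) and substrate. Test compounds were added before ADP at multiple concentrations.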
# RE007 growth inh – less growth of the S. pombe RE007 Vpr strain; S. pombe RE007 Vpr strain, BacTiter-Glo ATP luminescence, 24 h; Potency, µM (series often up to 92.2 µM), hits mostly inhibitors; 360,000 compounds, 0.21% hits; AID 651644; active = well fitted falling curve with a large enough effect; inconclusive = small, poorly fitted or top-dose-only effect; inactive = no such curve, though single readings can be large or run the other way; note: nearly all actives have a fitted effect of over 50% in size
#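 Fission yeast RE007 carrying one integrated HIV-1 vpr copy, seeded at OD 0.01 in PMG+AL medium with 23 nL pinned compound. Grown 24 h at 30 degrees; viability read by BacTiter-Glo luminescence after 5 min.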
# Sm TGR block – blocks Schistosoma mansoni thioredoxin glutathione reductase; 360,000 compounds, 3% hits; Potency, µM (series often up to 114 µM), hits mostly inhibitors; purified TGR, DTNB reduction, TNB absorbance 405 nm; Q962Y6; AID 485364; note: nearly all actives have a fitted effect of over 60% in size
#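 Kinetic colorimetric format: TGR-catalysed, NADPH-driven DTNB reduction monitored via TNB absorbance. Enzyme dispensed at 20 nM; compound exposure 15 min at room temperature before reaction start.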
# FMDV antiviral – antivirals against foot and mouth disease virus | Potency, µM (doses to about 57.9 µM), most hits filed as inhibitors | FMDV antiviral cell-based qHTS | 410,000 compounds, 1.2% hits; calls by dose curve; tested in HEK293T cells; note: read-out not given here; nearly all actives have a fitted effect of over 45% in size
# A number is an active result; . = inactive; ? = inconclusive; / = no result shown; [ ] = remark or other dose. Unless noted, calls come from the whole dose curve; as a rule, active = well fitted curve in the direction sought with a large enough effect; inconclusive = small, poorly fitted or top-dose-only effect, or another doubt; inactive = no such curve, though single readings can be large; an effect the other way counts as inactive or inconclusive.
SMILES,TbPYK inhibitor,RE007 growth inh,Sm TGR block,FMDV antiviral
Cc1cccc(-n2c(CNC(=O)c3ccc(S(=O)(=O)N4CCCC4)cc3)n[nH]c2=S)c1,14µM,.,.,.
Cc1ccc(S(=O)(=O)NNC(=S)NCC2CCCO2)cc1 (configuration not stated),.,.,12.6µM,.
FC(F)(F)C1=Nc2cccc3cccc(c23)N1,.,.,18µM,16µM
Clc1cccc(C2Nc3cccc4cccc(c34)N2)c1Cl,.,.,.,.
CC1=NOC2(C1)N(C)c1ccccc1C2(C)C (configuration not stated),.,.,.,.
O=C(Nc1ccccc1Sc1ccccc1)C1CCCO1 (configuration not stated),.,.,45µM,/
Cc1c(NC(C)c2ccccc2O)c(=O)n(-c2ccccc2)n1C (configuration not stated),.,.,40µM,.
COc1ccc(N2CC(NC(=O)c3ccc(S(=O)(=O)N4CCOCC4)cc3)CC2=O)cc1 (configuration not stated),.,/,.,.
O=C(COC(=O)c1cc2ccccc2cc1O)NC(=O)NCc1ccco1,.,.,44.7µM,.
COc1cc(C(=O)Nc2nc(-c3ccc(C)cc3)cs2)ccc1OCC(=O)N1CCOCC1,.,.,.,22.4µM
CCc1ccccc1NC(=O)CCCn1c(=O)c2cccn2c2ccccc21,.,/,.,.
Cc1ccc(C)c(N2CCN(C(=O)C3CCN(Cc4nc(-c5cccc(Cl)c5)oc4C)CC3)CC2)c1,.,/,.,20µM
OC(CN1CCCCC1)c1cc(-c2ccccc2)on1 (configuration not stated),.,/,/,/
COC(=O)c1ccc(N2C(=O)CC(N3CCN(C(=O)c4ccco4)CC3)C2=O)cc1 (configuration not stated),.,.,?,.
CC(C)(C)c1ccc(C(=O)NNC(=S)NCc2ccco2)cc1,.,.,.,.
CCSc1ccc([C@@H]2[C@@H]3C(=O)N(CC)C(=O)[C@@H]3[C@]3(C(=O)OC)CCCN23)cc1,.,.,35µM,.
COc1cc(OC)c(C(=O)CCCCN2CCC3(CC2)NC(=O)NC3=O)cc1NS(=O)(=O)c1ccc(C(F)(F)F)cc1,/,/,/,.
COC(=O)c1ccccc1NC(=O)Cn1c(=O)n(-c2cccc(OC)c2)c(=O)c2c(C)c(C(=O)N(C)C)sc21,.,/,.,.
CC1=C(C)C(=O)C(CCCCC#CCCCC#CCO)=C(C)C1=O,.,.,8.91µM,22.4µM
CC(=O)c1ccc(S(=O)(=O)N2Cc3ccccc3CC2C(=O)O)cc1 (configuration not stated),.,.,11µM,.
CC(C)OC(=O)c1cn(Cc2c(F)cccc2F)c2sc(-c3ccc(NC(=O)C(C)C)cc3)c(CN(C)Cc3ccccc3)c2c1=O,/,/,/,.
CCNC(=S)NNC(=O)c1cc(-c2ccc(OC)cc2)nc2ccccc12,.,18µM,.,11µM
CCCCCCN(C(=O)CCl)c1ccccc1,.,.,2.5µM,20µM
CN(C)CCCN1C(=O)c2cccc3c(Br)ccc(c23)C1=O,.,.,8.9µM,.
COC(=O)CSc1nc2nc(-c3cccs3)cc(C(F)(F)F)c2c(=O)[nH]1,.,.,.,.
SMILES,TbPYK inhibitor,RE007 growth inh,Sm TGR block,FMDV antiviral
O=C1c2ccc([N+](=O)[O-])cc2C(=O)N1c1ccc(Cl)cn1,.,.,.,.
N#CCN1CCN(CC(=O)c2ccc(Br)cc2)CC1,.,.,11µM,.
O=C(COC(=O)c1ccc(S(=O)(=O)NCc2ccco2)cc1)NCc1ccccc1,.,.,/,.
COc1cc(NC(=S)NCc2cccnc2)cc(OC)c1,.,.,?,.
CCN(C(=O)c1coc(=O)c(Br)c1)c1ccc2c(c1)OCO2,?,.,45µM,.
CCCCOc1ccccc1NC(=O)Cn1c(-c2cncs2)nc2ccccc21,.,/,.,?
CC(C)CCOc1ccc(Cn2c(=O)sc3ccccc32)cc1,.,/,.,.
Cc1ccc(C)c(N2CCN(C(=O)C3CCCCN3S(=O)(=O)c3ccc(F)cc3)CC2)c1 (configuration not stated),.,.,.,32µM
CCc1cnc2c(c1SCC(=O)Nc1ccc(OC)c(OC)c1)c(=O)n(C)c(=O)n2C,.,/,.,.
S=C(NCc1ccncc1)Nc1ccccc1,.,.,.,.
COc1ccc(OC)c2sc(N(Cc3cccnc3)C(=O)c3ccco3)nc12,.[15.4 µM],/,.,.
COc1ccc(C(=O)CN2CCN(c3ccc(Cl)cc3)CC2)cc1OC,.,.,35µM,?
O=C1c2ccccc2S(=O)(=O)c2cc(C(=O)N3CCN(c4ccccc4)CC3)ccc21,.,.,/,.
CN1CCN(c2ncc3nc(-c4ccccc4)c(=O)n(CCC#N)c3n2)CC1,.,/,/,.
CCc1cccc(C)c1Nc1c(-c2cccs2)nc2ncccn12,.,/,.,.
O=C(COC(=O)c1ccccc1)Nc1ncc([N+](=O)[O-])s1,?,.,/,.
COC(=O)c1ccc(C(=O)NCC2Cc3cccc(-c4ccc(C(=O)OC)cn4)c3O2)cc1 (configuration not stated),/,/,/,.
N#C/C(=C\c1ccc(N2CCOCC2)o1)C(=O)NC1CCCCC1,.,.,35µM,.
Cc1ccc(CNC(=O)c2ccc3c(c2)N(Cc2cccc(C)c2)C(=O)CS3)cc1,.,/,.,.
O=C1NC(c2ccc(Br)cc2)Nc2sc3c(c21)CCC3 (configuration not stated),.,.,.,.
O=C(NCC1Cc2cccc(-c3ccccn3)c2O1)c1cnn2cccnc12 (configuration not stated),/,/,/,.
O=S1(=O)c2ccccc2N=NN1Cc1ccc(Cl)c(Cl)c1,/,/,4µM,/
Cn1c(N)c(C(=O)Nc2cccc(Cl)c2)c(=O)n(C)c1=O,.,.,.,.
CCN(CC)C(=O)COC(=O)c1cc(-c2ccco2)nc2ccccc12,.,.,1.8µM,.
CCCOc1ccc(N2C(=O)CC(N3CCN(c4ccc([N+](=O)[O-])cc4)CC3)C2=O)cc1 (configuration not stated),.,.,.,.
SMILES,TbPYK inhibitor,RE007 growth inh,Sm TGR block,FMDV antiviral
COc1cccc(CSc2nc3cc(OC)c(OC)cc3c3nc(CCn4nc(C)cc4C)nn23)c1,.,/,.,.
O=C1c2ccccc2NC(c2ccco2)N1O (configuration not stated),.,.,50µM,.
O=C1/C(=C/c2cccnc2)Oc2cc(OS(=O)(=O)c3ccc(F)cc3)ccc21,.,.,.,22µM
CCCc1c(-c2cccc(F)c2)ncn1CCc1ccccc1OC,.,.,/,?
COc1cccc(CN2C(=O)[C@H]3Cc4c([nH]c5ccccc45)C(C)(C)N3C2=O)c1,.,/,/,35.5µM
CCN(c1ccccc1)S(=O)(=O)c1cc(C(=O)Nc2cccc(Cl)c2)ccc1F,.,.,.,20µM
COCc1c(C(=O)NC2CCCC2)cnn1-c1nccc(-c2cc(C)sc2C)n1,/,/,/,.
Cc1cc(O)c(C(=O)/C=C/c2ccccc2)c(=O)o1,.,.,?,11µM
CC(C)(C)c1cc(/C=C2\NC(=O)NC2=O)cc(C(C)(C)C)c1O,.,.,1.1µM,.
CCN1CCN(C(=O)c2cc(-c3ccc(Cl)s3)nc3ccccc23)CC1,.,.,?,.
CC1CCN(c2nnc(-c3cccs3)c3ccccc23)CC1,.,.,.,.
